Rows were chosen to be rich in hits. Some 0.5% of all compounds tested hit in one or more screens of this group.
AddAB inh = growth inhibition of E. coli expressing H. pylori AddAB, primary screen, AddAB inhibitor project, absorbance | inhibition, % at 11.9 µM | 0.29% of 330,000 active; in the data active = inhibition above about 12%
E coli growth-1 = E. coli V3065 growth inhibition, primary screen, counter-screen for AddAB inhibitor project, absorbance, OD600. 18 h. inhibition, % at 11.9 µM. 0.27% of 330,000 active. AID 449728, 2010;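 active = inhibition above the campaign's mean inhibition across all tested compounds plus 3 SD, cut at about 9.9% in these data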;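 also: uninfected addAB+ strain grown without phage in ampicillin broth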
E coli growth-2 = E. coli growth inhibition, primary screen, OD600. Escherichia coli growth, 23 h; stronger effect = lower value. OD600 absorbance (no concentration beside the values). 0.21% of 330,000 active. AID 1053175, 2014;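 active = OD600 absorbance below the run mean of sample wells minus 3.6 SD, in any replicate, cut at about 0.56 in these data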
Tat transport = E. coli Tat export inhibitors, primary screen, MC4100, TorA-mCherry reporter, fluorescence, single point; AID 488895, 2010; inhibition, % at 10 µM; 0.036% of 340,000 active;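 active = mean replicate inhibition at least 50% and at least half of replicates individually reaching 50%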;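 also: exported cargo escapes ClpAP degradation while cytoplasmic cargo is degraded and loses fluorescence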
phage Ecoli inh = growth loss of phage-infected E. coli, primary screen, RecBCD inhibitor project, absorbance, with phage, HTS. AID 651602, 2012. 0.26% of 360,000 active. inhibition, % at 11.9 µM; in the data active = inhibition above about 11%
RecBCD conf = growth loss of phage-infected RecBCD+ E. coli, confirmation, RecBCD inhibitor project, absorbance, E. coli V66, T4 gene 2 phage; inhibition, % at 11.9 µM; shares compounds with phage Ecoli inh; AID 651982, 2013; 45% of 890 active; E. coli V66 + T4 2- phage, growth OD;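 active = mean inhibition over triplicates exceeding the hit threshold derived in the original primary screen, cut at about 11% in these data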
Ecoli viability = E. coli viability inhibition, counter-screen for RecBCD inhibitor project, absorbance, high throughput; AID 651983, 2013; inhibition, % at 11.9 µM; 29% of 890 active; absorbance (OD) growth; shares compounds with phage Ecoli inh; in the data active = inhibition above about 20%;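 also: E. coli strain V66 grown with compound alone and no phage infection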
AddAB phage OD = growth loss of phage-infected AddAB-carrying E. coli, confirmation, counter-screen for RecBCD inhibitor project, absorbance, E. coli V3065, T4 phage; E. coli expressing H. pylori AddAB + T4 phage, OD growth; gene 2 mutant T4, recBCD-deleted host; 45% of 890 active; shares compounds with phage Ecoli inh; AID 651984, 2013; inhibition, % at 11.9 µM;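 active = mean inhibition above the solvent-only control wells' mean plus 3 SD, cut at about 22% in these data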;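 also: higher means less bacterial growth from phage killing when AddAB is blocked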
Hits are given with their value; n = inactive; x = not tested or not shown.

SMILES	AddAB inh	E coli growth-1	E coli growth-2	Tat transport	phage Ecoli inh	RecBCD conf	Ecoli viability	AddAB phage OD
Cc1cc(C)cc(CSCC(=O)NN=Cc2ccc(OCC(=O)NCc3ccco3)cc2)c1	x	x	n	x	x	x	x	x
C/C(CC(=O)Nc1ccccn1)=N\NC(=O)c1ccccc1O	n	n	x	n	19	n	n	n
O=C1SCCN1N=Cc1ccc([N+](=O)[O-])o1	x	x	0.063	n	69	62	98	100
Cc1c(C(=O)NNC(=O)c2ccccc2O)oc2ccccc12	x	x	x	x	13	n	n	n
CC1(C)S[C@@H]2[C@H](NC(=O)[C@H](N)c3ccccc3)C(=O)N2[C@H]1C(=O)OC1OC(=O)c2ccccc21 (stereo not given in full)	n	n	x	n	21	30	53	n
CC(=NNC(=S)Nc1ccccc1)c1ccccn1	x	x	x	x	16	n	n	n
Oc1ccc(-c2nc3ccccc3nc2-c2ccccc2)cc1	n	n	n	n	33	n	n	n
O=c1[nH]cnc2c1ncn2C1CCC(CO)O1 (stereo not given)	x	x	x	x	87.4	73.9	90.3	97.7
COC(=O)[C@@]12CCCCN1C(c1ccc(-c3cccc(Cl)c3)cc1)C1C(=O)N(C)C(=O)C12 (stereo not given in full)	x	x	n	x	x	x	x	x
COc1cccc(NC(=O)Nc2nc(SC(C)(C)C)ns2)c1	n	n	n	n	13	n	n	n
Oc1c(Br)cc(Br)c2cccnc12	x	x	x	n	44	60	68	53
COc1cccc(C=NNC(=O)c2cc3cc([N+](=O)[O-])ccc3s2)c1O	x	x	n	x	x	x	x	x
Cc1ccccc1NC1=C/C(=N\S(=O)(=O)c2ccc(C(=O)O)cc2)c2ccccc2C1=O	n	n	n	n	n	x	x	x
Cc1ccc(C(=O)CC(=O)COc2ccc(Cl)cc2C)cc1	n	n	n	n	12	n	n	n
COc1ccc(OC)c(NC(=O)COC(=O)C=Cc2ccc(Cl)cc2)c1	x	x	n	x	x	x	x	x
CC[C@@H](C)[C@@H]1CN([C@@H](C)CN2CCC[C@H]2CN2C(N)=NC[C@H]2CC(C)C)C(=N)N1CCc1ccc(Cl)c(Cl)c1	n	n	x	n	n	x	x	x
O=C(C=Cc1ccccc1)c1cc(Br)ccc1O	x	x	n	n	n	x	x	x
CC(=O)Nc1cccc(C(=O)NN=Cc2ccccc2F)c1	x	x	n	x	x	x	x	x
C#C[C@]1(OC(C)=O)CCC2C3CCC4=CC(=O)CCC4C3CC[C@@]21C (stereo not given in full)	x	x	n	x	x	x	x	x
CC(=NNC(=S)N1CCC1)c1ccccn1	x	x	x	n	40.6	43.0	52.4	41.4
O=C(NCc1ccc2c(c1)CCO2)Nc1cccc(C(F)(F)F)c1	n	n	n	n	11	n	n	n
Cc1ccccc1C(=O)NN=Cc1ccc(OCC(=O)N2CCCCC2)cc1	x	x	n	x	x	x	x	x
Cc1ccc(/C=C/C(=O)c2cc(Br)ccc2OC(=O)c2ccco2)cc1	n	n	n	n	n	x	x	x
Cc1cc(C(=O)NNC(=O)CCCOc2ccccc2)c(C)o1	n	n	n	n	n	x	x	x
O=C(N/N=C/c1sc2ccccc2c1O)c1cccc2ccccc12	n	n	x	n	13	n	n	n
SMILES	AddAB inh	E coli growth-1	E coli growth-2	Tat transport	phage Ecoli inh	RecBCD conf	Ecoli viability	AddAB phage OD
CCOC1OC(C(=O)N2CCN(C)CC2)=CC(c2coc3ccccc3c2=O)C1CCCO (stereo not given)	x	x	n	x	x	x	x	x
Nc1nc(SCc2ccccc2)c2[nH]cnc2n1	n	n	n	n	n	x	x	x
Oc1ccccc1C=NNC(=S)NN=Cc1ccccc1O	x	x	n	n	12.7	12.9	n	37.6
O=C(CCc1ccccc1)NC(c1cccs1)c1cc(Cl)c2cccnc2c1O (stereo not given)	x	x	n	n	17	n	n	n
O=C1CC2c3c(cccc3CN1Cc1ccccc1)CC(O)C2O (stereo not given)	x	x	n	x	x	x	x	x
O=C(NNC(=O)c1cc2ccccc2cc1O)Nc1ccc(F)cc1F	n	n	n	n	11	n	n	n
CCCC[n+]1ccn(-c2nc3ccccc3nc2[N-]S(=O)(=O)c2cccs2)c1	n	n	n	n	97	n	n	n
Cc1nc(N/N=C/c2ccccn2)sc1C	20	18	x	x	16	n	n	n
Fc1ccc(NC(=S)Nc2ccccc2OC(F)F)cc1Cl	n	n	n	n	13	n	n	n
CC1CN(C(C)CO)C(=O)c2cc(NC(=O)Nc3cccc4ccccc34)ccc2OC1CN(C)Cc1ccc(-c2ccccc2)cc1 (stereo not given)	x	x	n	x	x	x	x	x
Cc1cc(O)c(Sc2ncn[nH]2)cc1NS(=O)(=O)c1ccc(Cl)cc1	n	n	n	n	n	x	x	x
COCCNC(=O)COC(=O)C=Cc1c(C)nn(Cc2ccc(Cl)cc2Cl)c1Cl	x	x	n	x	x	x	x	x
CC(=O)c1ccc(NC(=O)Nc2cccc(Cl)c2)cc1	n	n	0.512	n	10.9	n	n	n
Oc1c(C(Nc2ccccn2)c2cccnc2)cc(Cl)c2cccnc12 (stereo not given)	n	10	n	n	18	n	n	n
O=C1C=C(c2cc(Cl)cc(Cl)c2)CC(c2ccc(F)cc2)C1 (stereo not given)	x	x	n	x	x	x	x	x
O=C(Nc1cccc(Cl)c1)Nc1nnc(-c2ccncc2)s1	n	n	n	n	13.5	n	n	n
CC1CCN(C(=O)c2[nH]cnc2C(=O)NC(Cc2ccccc2)C(=O)OC(C)(C)C)CC1 (stereo not given)	x	x	n	x	x	x	x	x
Cc1cn(C2CCC(CO)O2)c(=O)[nH]c1=O (stereo not given)	x	x	n	n	24	20	n	60
Cc1ccc(Cl)cc1N1CCN(C(=O)C(=O)N2CCCCC2)CC1	n	n	n	n	n	x	x	x
CN(C(=O)C1CCC1C(=O)O)c1nc(-c2ccc(Cl)s2)cs1 (stereo not given)	n	n	n	n	99	n	n	n
CC(=NNC(=S)Nc1ccccc1Cl)c1ccccn1	x	x	x	n	14	n	n	n
Cc1ccc(NC(=O)CC2SC(=NN=Cc3ccco3)NC2=O)cc1Cl (stereo not given)	x	x	n	x	x	x	x	x
Cc1ccc(S(=O)(=O)NCc2ccc3[nH]c(C)cc3c2)cc1	n	n	n	n	n	x	x	x
C(=N\Nc1nncc2ccccc12)/c1ccccn1	n	10.2	x	n	19.3	20.4	27.1	23.7
Cc1cc(C(=O)N(C2CCCCC2)C2CCCCC2)no1	n	n	n	n	12	n	n	n
CCC[C@@H](CN1CCC[C@H]1CN1C(N)=NC[C@@H]1Cc1ccccc1)N1C[C@@H]([C@H](C)CC)N(CCc2ccc(Cl)c(Cl)c2)C1=N	n	n	x	n	x	x	x	x
O=C(NCc1ccco1)C1CCN(S(=O)(=O)c2ccccc2C(F)(F)F)CC1	n	n	n	n	n	x	x	x

Screening results (PubChem BioAssay)
